Records with an inconclusive call do not appear. Unmarked numbers belong to inactive results. Calls come from the whole dose curve; as a rule, active = well fitted cell-killing curve with a large enough effect in the repeat runs; inconclusive = weak or mixed curves, or effect the other way; inactive = flat fitted curve, though single readings scatter.
% is set by controls: 0 for no effect and ±100 for the full control effect.

A short description of the experiment: Caspase-3/7 induction in HepG2 cells by small molecules, qHTS cell viability counter screen (AID 1346981). Note: nearly all actives have a fitted effect of over 30% in size. The conditions noted are these: CellTiter-Fluor fluorescence, 17 h; series mostly up to 92.4 µM; activity change, negative = cytotoxicity: at the top concentration. The text has this:
U.S. Tox21 Program National Center for Advancing Translational Sciences [NCATS] NIH Chemical Genomics Center [NCGC] U.S. Environmental Protection Agency [EPA] National Institutes of Environmental Health Sciences [NIEHS] National Toxicology Program [NTP] U.S. Food and Drug Administration [FDA] Tox21 Assay Overview: Apoptosis is a process of programmed cell death and plays a central role in the development of multicellular organisms. It is a highly regulated process and induces cell death by activating caspases, which are the members of cysteine aspartic acid-specific protease (caspase) family. Caspases involved in apoptosis are classified by their mechanism of action as initiator caspases (caspase-2, -8, -9 and -10) and executioner caspases (caspase-3, -6, and -7). Inhibition of apoptosis results in number of cancers, autoimmune diseases, inflammatory diseases and viral infection. To identify small molecule compounds that induce apoptosis, a homogeneous, luminescent Caspase-Glo 3/7 assay was used. Wild type HepG2 cells were used to screen Tox21 libraries for identifying caspase-3/7 activity inducers. Also cytotoxicity of the compounds was tested in parallel by measuring the cell viability using CellTiter-Fluor assay system in the same wells.
Tox21 Assay Protocol Summary: HepG2 cells were dispensed at 2,000 per well in 5uL of culture medium into white solid bottom 1536-well plates (Corning Life Sciences, Corning, NY) using a Multidrop Combi (Thermo Scientific, Waltham, MA) dispenser. The assay plates were incubated at 37 C and 5% CO2 for 5hr, and then 23nL of compounds dissolved in DMSO and positive control were transferred using a Pintool station ([…], San Diego, CA). The assay plates were incubated at 37C and 5% CO2 for 17hr. For cytotoxicity read, after 16hr incubation at 37C, 1uL CellTiter-Fluor reagent (Promega Corporation, Madison, WI) was added to each well of the assay plates using Flying Reagent Dispenser (FRD, Aurora Discovery, San Diego, CA). After 1hr incubation at 37C and 5% CO2, the fluorescence signal was quantified using a ViewLux plate reader (PerkinElmer, Shelton, CT).
Regarding `OCCN1C[C@H](O)[C@@H](O)[C@H](O)[C@H]1CO`, the “activity change, negative = cytotoxicity” value is -2.61% [at 42.5 µM]. In the case of `Nc1ccn(C2CO[C@H](CO)O2)c(=O)n1` (stereo not given in full) it was 0.862% [at 42.5 µM]; in that of `CCn1cc(C(=O)O)c(=O)c2cc(F)c(N3CCN(C)CC3)cc21`, 0.0199% [at 19 µM]; in that of `CO`, 3.9%.

With `Cc1ccc(Nc2ccc(O)c3c2C(=O)c2ccccc2C3=O)cc1`, the “activity change, negative = cytotoxicity” value is -6.22%. To `CCCCC=O` belongs 0.0069%; to `CC(C)(O)Cc1ccccc1`, 0.267%. To `NC(N)=NS(=O)(=O)c1ccc(N)cc1` belongs 2.24% [at 42.5 µM]; to `CCCCCCCCC=O`, 4.97%; to `C=C(C)[C@H]1CC=C(C)CC1`, -0.318%. `CCCCCCCCCCCCI`: the “activity change, negative = cytotoxicity” value was -9.46%. Consider `CCC(C)OC(=O)N1CCCCC1CCO` (stereo not given), for which the “activity change, negative = cytotoxicity” value was -5.12%. In the case of `CCN1CCN(c2cc3c(cc2F)c(=O)c(C(=O)O)cn3C2CC2)CC1` it was 0.364% [at 42.5 µM]. To `Cc1cc(C)cc(OCC2CNC(=O)O2)c1` (stereo not given) belongs 5.53% [at 42.5 µM]. To `CC(C)(C)N(CCO)CCO` belongs -0.385%; to `CC(=O)NC(Cc1ccccc1)C(=O)O` (stereo not given), -0.074% [at 42.5 µM]. `CC(C)COC(=O)C(C)C`: the “activity change, negative = cytotoxicity” value is 12.3%. In the case of `OC[C@H]1O[C@@H]2O[C@H]3[C@H](O)[C@@H](O)[C@@H](O[C@H]4[C@H](O)[C@@H](O)[C@@H](O[C@H]5[C@H](O)[C@@H](O)[C@@H](O[C@H]6[C@H](O)[C@@H](O)[C@@H](O[C@H]7[C@H](O)[C@@H](O)[C@@H](O[C@H]8[C@H](O)[C@@H](O)[C@@H](O[C@H]9[C@H](O)[C@@H](O)[C@@H](O[C@H]1[C@H](O)[C@H]2O)O[C@@H]9CO)O[C@@H]8CO)O[C@@H]7CO)O[C@@H]6CO)O[C@@H]5CO)O[C@@H]4CO)O[C@@H]3CO` it was -0.28% [at 42.5 µM]; in that of `CC(C)(O)c1ccccc1`, 2.23%. On to `Cc1nccn1CC1CCc2c(c3ccccc3n2C)C1=O` (stereo not given), for which the “activity change, negative = cytotoxicity” value was 0.346% [at 42.5 µM]. In the case of `Cc1ccccc1C(=O)O` it was -21.3%.

`NC(=O)c1c(Cl)cccc1Cl`: the “activity change, negative = cytotoxicity” value is 6.24%.

`NC(=S)Nc1cccc2ccccc12`: the activity change, negative = cytotoxicity is -1.33% [at 8.39 µM].

On to `O=c1[nH]c2ccccc2c(=O)n1CCCl`, for which the “activity change, negative = cytotoxicity” value was 5.66% [at 42.5 µM]. In the case of `C[N+](C)(C)CC[N+]1(C)Cc2c(Cl)c(Cl)c(Cl)c(Cl)c2C1` it was -1.24% [at 42.5 µM].

For the compound `Nc1ccc2cc(S(=O)(=O)O)ccc2c1`, the “activity change, negative = cytotoxicity” value was -3.04%. Consider `CCOC(=O)Nc1ccc2c(c1)N(C(=O)CCN1CCOCC1)c1ccccc1S2`, for which the “activity change, negative = cytotoxicity” value was -5.92% [at 42.5 µM]. For the compound `CCCCCCCCN(C)CCCCCCCC`, the “activity change, negative = cytotoxicity” value was 3.49%. With `CCN1CCCC1CNC(=O)c1cc(S(N)(=O)=O)ccc1OC` (stereo not given), the “activity change, negative = cytotoxicity” value was -7.48%. On to `COc1cccc(Br)c1`, for which the “activity change, negative = cytotoxicity” value is 8.31%. To `O=C(CCOCCOCCOCCOCCC(=O)Nc1c(I)cc(I)c(C(=O)O)c1I)Nc1c(I)cc(I)c(C(=O)O)c1I` belongs 9.88% [at 42.5 µM]; to `Cc1ccccc1Br`, -2.91%.

In the case of `COC(=O)c1ccc(C(=O)OC)c(C(=O)OC)c1`, the “activity change, negative = cytotoxicity” value was -0.988%. In the case of `COC[C@H](c1ccc(C(F)(F)F)cc1)N1CCN(C2(C)CCN(C(=O)c3c(C)ncnc3C)CC2)C[C@H]1C` it was 0.139% [at 42.5 µM]; in that of `CCc1cc(S(=O)(=O)O)c2cc(C(C)C)cccc1-2`, -7.32% [at 42.5 µM]. To `NS(=O)(=O)c1cc2c(cc1C(F)(F)F)NC(Cc1ccccc1)NS2(=O)=O` (stereo not given) belongs 7.32% [at 42.5 µM]; to `Nc1cc(C(Cl)=C(Cl)Cl)c(S(N)(=O)=O)cc1S(N)(=O)=O`, -0.295% [at 42.5 µM]. Regarding `Cc1c(C)n(CCN(C)C)c2ccc(C(=O)OCCN(C)C)cc12`, the “activity change, negative = cytotoxicity” value is -15.3% [at 42.5 µM]. For `CCCCCC[C@@H](CCC)C(=O)O`, the “activity change, negative = cytotoxicity” value is 9.06% [at 42.5 µM]. To `O=C(O)/C=C/c1ccc(/C=C/C(=O)O)cc1` belongs 3.8% [at 42.5 µM].
